# From the supplement of paper PMC8728848
# This excerpt belongs to a sample that is enriched for the strongest signals.
# B1: MFG-E8 (Mus musculus), P21956 (protein)
# chain: MQVSRVLAALCGMLLCASGLFAASGDFCDSSLCLNGGTCLTGQDNDIYCLCPEGFTGLVCNETERGPCSPNPCYNDAKCLVTLDTQRGDIFTEYICQCPVGYSGIHCETETNYYNLDGEYMFTTAVPNTAVPTPAPTPDLSNNLASRCSTQLGMEGGAIADSQISASSVYMGFMGLQRWGPELARLYRTGIVNAWTASNYDSKPWIQVNLLRKMRVSGVMTQGASRAGRAEYLKTFKVAYSLDGRKFEFIQDESGGDKEFLGNLDNNSLKVNMFNPTLEAQYIKLYPVSCHRGCTLRFELLGCELHGCSEPLGLKNNTIPDSQMSASSSYKTWNLRAFGWYPHLGRLDNQGKINAWTAQSNSAKEWLQVDLGTQRQVTGIITQGARDFGHIQYVASYKVAHSDDGVQWTVYEEQGSSKVFQGNLDNNSHKKNIFEKPFMARYVRVLPVSWHNRITLRLELLGC
# What was measured:
# Assay in all cases: glycan array binding signal (z-score within array); higher = stronger binding
# Conditions in all cases: glycan notation: IUPAC condensed, linker removed
# [1] = molecular target: Fuc(a1-2)Gal(b1-3)GalNAc(a1-3)[Fuc(a1-2)]Gal(b1-4)GlcNAc
# Outline: (§1)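 Glycan array binding is given as a within-array Z-score, which can be read as non-binding when negative. The arrays, 3228 of them, came from the Consortium for Functional Glycomics database and were retained only where the protein sequence was available. Z-scores were averaged across arrays of the same protein sequence at different concentrations or buffers and across linkers.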
# [2] = molecular target: Fuc(a1-2)Gal(b1-4)GlcNAc(b1-2)[Fuc(a1-2)Gal(b1-4)GlcNAc(b1-4)]Man(a1-3)[Fuc(a1-2)Gal(b1-4)GlcNAc(b1-2)Man(a1-6)]Man(b1-4)GlcNAc(b1-4)GlcNAc
# Outline: as §1
# [3] = molecular target: Fuc(a1-2)Gal6S(b1-3)GlcNAc6S
# Outline: as §1
# [4] = molecular target: Fuc(a1-2)[Gal(a1-3)]Gal(b1-4)[Fuc(a1-3)]GlcNAc(b1-3)GalNAc
# Outline: as §1
# [5] = molecular target: Fuc(a1-2)[GalNAc(a1-3)]Gal(b1-4)[Fuc(a1-3)]GlcNAc(b1-3)GalNAc
# Outline: as §1
# [6] = molecular target: Fuc(a1-3)[Gal(b1-4)]GlcNAc(b1-4)Gal(b1-4)[Fuc(a1-3)]GlcNAc
# Outline: as §1
# [7] = molecular target: Gal(a1-2)Gal
# Outline: as §1
# [8] = molecular target: Gal(a1-3)Gal(b1-3)GlcNAc
# Outline: as §1
# [9] = molecular target: Gal(a1-4)Gal(b1-3)GlcNAc(b1-2)Man(a1-3)[Gal(a1-4)Gal(b1-3)GlcNAc(b1-2)Man(a1-6)]Man(b1-4)GlcNAc(b1-4)GlcNAc
# Outline: as §1
# [10] = molecular target: Gal(b1-3)GalNAc(a1-3)[Fuc(a1-2)]Gal(b1-4)GlcNAc
# Outline: as §1
# [11] = molecular target: Gal(b1-3)GalNAc(b1-4)Gal(b1-4)Glc
# Outline: as §1
# [12] = molecular target: Gal(b1-3)GlcNAc(b1-3)Gal(b1-4)GlcNAc(b1-3)Gal(b1-4)GlcNAc(b1-2)[Gal(b1-3)GlcNAc(b1-3)Gal(b1-4)GlcNAc(b1-3)Gal(b1-4)GlcNAc(b1-6)]Man(a1-6)[Gal(b1-3)GlcNAc(b1-3)Gal(b1-4)GlcNAc(b1-3)Gal(b1-4)GlcNAc(b1-2)Man(a1-3)]Man(b1-4)GlcNAc(b1-4)[Fuc(a1-6)]GlcNAc
# Outline: as §1
# [13] = molecular target: Gal(b1-4)GlcNAc(b1-3)Gal(b1-4)GlcNAc(b1-2)Man(a1-3)[Gal(b1-4)GlcNAc(b1-3)Gal(b1-4)GlcNAc(b1-2)Man(a1-6)]Man(b1-4)GlcNAc(b1-4)GlcNAc
# Outline: as §1
# [14] = molecular target: Gal(b1-4)GlcNAc(b1-3)Gal(b1-4)GlcNAc(b1-3)Gal(b1-4)GlcNAc(b1-3)Gal(b1-4)GlcNAc(b1-3)Gal(b1-4)GlcNAc(b1-2)[Gal(b1-4)GlcNAc(b1-3)Gal(b1-4)GlcNAc(b1-3)Gal(b1-4)GlcNAc(b1-3)Gal(b1-4)GlcNAc(b1-3)Gal(b1-4)GlcNAc(b1-6)]Man(a1-6)[Gal(b1-4)GlcNAc(b1-3)Gal(b1-4)GlcNAc(b1-3)Gal(b1-4)GlcNAc(b1-3)Gal(b1-4)GlcNAc(b1-3)Gal(b1-4)GlcNAc(b1-2)Man(a1-3)]Man(b1-4)GlcNAc(b1-4)[Fuc(a1-6)]GlcNAc
# Outline: as §1
# [15] = molecular target: Gal(b1-4)GlcNAc(b1-6)Gal(b1-4)GlcNAc
# Outline: as §1
# [16] = molecular target: Gal3S(b1-4)GlcNAc
# Outline: as §1
# [17] = molecular target: Gal3S6S(b1-4)GlcNAc6S
# Outline: as §1
# [18] = molecular target: Gal4S(b1-4)GlcNAc
# Outline: as §1
# [19] = molecular target: Gal6P(b1-4)GlcNAc
# Outline: as §1
# [20] = molecular target: Gal6S(b1-3)GlcNAc6S
# Outline: as §1
# [21] = molecular target: Gal6S(b1-4)GlcNAc6S
# Outline: as §1
# [22] = molecular target: GalNAc(b1-4)GlcNAc(b1-2)Man
# Outline: as §1
# [23] = molecular target: GalNAc3S(b1-4)[Fuc(a1-3)]GlcNAc
# Outline: as §1
# [24] = molecular target: GalNAc4S6S(b1-4)GlcNAc
# Outline: as §1
# [25] = molecular target: Glc(a1-6)Glc(a1-6)Glc(a1-6)Glc
# Outline: as §1
# [26] = molecular target: Glc(b1-6)Glc
# Outline: as §1
# [27] = molecular target: GlcNAc(a1-4)Gal(b1-4)GalNAc
# Outline: as §1
# [28] = molecular target: GlcNAc(b1-2)Gal(b1-3)GalNAc
# Outline: as §1
# [29] = molecular target: GlcNAc(b1-3)Gal(b1-4)GlcNAc(b1-2)[GlcNAc(b1-3)Gal(b1-4)GlcNAc(b1-6)]Man(a1-6)[GlcNAc(b1-3)Gal(b1-4)GlcNAc(b1-2)Man(a1-3)]Man(b1-4)GlcNAc(b1-4)GlcNAc
# Outline: as §1
# [30] = molecular target: GlcNAc(b1-3)Gal(b1-4)GlcNAc(b1-3)Gal(b1-4)GlcNAc(b1-2)[GlcNAc(b1-3)Gal(b1-4)GlcNAc(b1-3)Gal(b1-4)GlcNAc(b1-6)]Man(a1-6)[GlcNAc(b1-3)Gal(b1-4)GlcNAc(b1-3)Gal(b1-4)GlcNAc(b1-2)Man(a1-3)]Man(b1-4)GlcNAc(b1-4)[Fuc(a1-6)]GlcNAc
# Outline: as §1
binder,measurement,setting,value
B1,glycan array binding signal (z-score),[1],0.179
same,glycan array binding signal (z-score),[2],0.01
same,glycan array binding signal (z-score),[3],8.57
same,glycan array binding signal (z-score),[4],2.33
same,glycan array binding signal (z-score),[5],1.65
same,glycan array binding signal (z-score),[6],-0.206
same,glycan array binding signal (z-score),[7],0.39
same,glycan array binding signal (z-score),[8],-0.404
same,glycan array binding signal (z-score),[9],-0.165
same,glycan array binding signal (z-score),[10],-0.266
same,glycan array binding signal (z-score),[11],-0.553
same,glycan array binding signal (z-score),[12],0.221
same,glycan array binding signal (z-score),[13],2.48
same,glycan array binding signal (z-score),[14],-0.342
same,glycan array binding signal (z-score),[15],-0.115
same,glycan array binding signal (z-score),[16],-0.46
same,glycan array binding signal (z-score),[17],2.81
same,glycan array binding signal (z-score),[18],-0.4
same,glycan array binding signal (z-score),[19],1.22
same,glycan array binding signal (z-score),[20],3.04
same,glycan array binding signal (z-score),[21],2.98
same,glycan array binding signal (z-score),[22],-0.038
same,glycan array binding signal (z-score),[23],0.832
same,glycan array binding signal (z-score),[24],9.76
same,glycan array binding signal (z-score),[25],-0.038
same,glycan array binding signal (z-score),[26],2.4
same,glycan array binding signal (z-score),[27],5.5
same,glycan array binding signal (z-score),[28],0.853
same,glycan array binding signal (z-score),[29],-0.881
same,glycan array binding signal (z-score),[30],-0.08
